# Compound activity deposited in PubChem by The Scripps Research Institute Molecular Screening Center.
# Rows were chosen to be rich in hits. Some 2.3% of all compounds tested hit in one or more screens of this group.
# CHO-K1 Ca antag: M1 antagonist counterscreen hit in parental CHO-K1 cells. ATP-induced calcium, Fluo-8 fluorescence. inhibition, % at 3 µM. 360,000 compounds, 0.6% hits. AID 602250;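 active = inhibition above a per-plate cutoff, the plate's mean sample inhibition plus 3 SD, cut at about 24% in these data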;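 also: 0% = DMSO plus EC80 ATP and 100% = DMSO alone without ATP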
# CHRM1 agonist: agonists of human M1 muscarinic receptor. P11229. activation, % at 3 µM. 360,000 compounds, 0.33% hits. CHO-K1 hM1, Fluo-8 calcium fluorescence, agonist mode; 0% DMSO, 100% acetylcholine EC100;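 active = activation above the run's mean compound activation plus 3 SD, cut at about 16% in these data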;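 also: peak over basal fluorescence ratio within a 140 s kinetic read after compound addition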
# Target sequence (P11229 whole entry, looked up): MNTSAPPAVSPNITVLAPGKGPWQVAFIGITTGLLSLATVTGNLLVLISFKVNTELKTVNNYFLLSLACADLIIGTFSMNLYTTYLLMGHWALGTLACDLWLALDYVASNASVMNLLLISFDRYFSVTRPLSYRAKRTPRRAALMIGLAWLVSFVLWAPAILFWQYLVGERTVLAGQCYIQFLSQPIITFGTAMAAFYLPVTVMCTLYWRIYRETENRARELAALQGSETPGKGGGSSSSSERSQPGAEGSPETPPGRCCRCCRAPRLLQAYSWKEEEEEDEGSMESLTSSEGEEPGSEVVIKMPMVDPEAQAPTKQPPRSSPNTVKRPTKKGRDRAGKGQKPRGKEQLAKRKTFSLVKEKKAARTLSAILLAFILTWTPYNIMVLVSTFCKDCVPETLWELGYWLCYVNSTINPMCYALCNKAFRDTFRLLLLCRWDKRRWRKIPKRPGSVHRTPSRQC
# CHRM1 PAM: positive allosteric modulators of human M1 muscarinic receptor. AID 588819. CHO-K1 hM1, Fluo-8 calcium fluorescence, ACh EC20; 0% = ACh EC20, 100% = maximal ACh. 360,000 compounds, 0.088% hits. activation, % at 3 µM; in the data active = activation above about 19%, passing the limit was not always enough
# M1 antag: antagonists of human M1 muscarinic receptor; P11229; CHO-K1 hM1, Fluo-8 calcium fluorescence, ACh EC80 antagonist; inhibition, % at 3 µM; 360,000 compounds, 1.3% hits; AID 588852;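 active = percent inhibition above its own plate's cutoff, namely the mean of that plate's compound wells plus 3 SD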;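 also: peak over basal fluorescence ratio during 140 s after agonist addition; 0% = ACh EC80 plus DMSO and 100% = DMSO alone without agonist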
# M1 PAM parental: M1 PAM counterscreen hit in parental CHO-K1 cells. ATP EC20, Fluo-8 calcium fluorescence; 0% at ATP EC20, 100% at ATP max. activation, % at 3 µM. 360,000 compounds, 0.02% hits;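 active = activation above the run cutoff, the mean activation of all test compounds plus 3 SD, cut at about 40% in these data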;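 also: peak over basal fluorescence ratio in a 140 s read after ATP addition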
# M1 ag parental: counter-screen for M1 agonists: effect in parental CHO-K1 cells; Fluo-8 calcium fluorescence; scaled to maximal ATP response, vehicle zero; activation, % at 3 µM; 360,000 compounds, 0.48% hits; AID 602248; in the data active = activation above about 15%;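 also: untransfected CHO-K1 host cells lacking M1 receptor as counterscreen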
# An asterisk follows results filed as active; ! = not confirmed by another sample.
SMILES,CHO-K1 Ca antag,CHRM1 agonist,CHRM1 PAM,M1 antag,M1 PAM parental,M1 ag parental
CCOC(=O)C(O)(c1ccc(N=c2ccccn2C)cc1)C(F)(F)F (stereo not given),9,-7,4,-10,0,0
CN(C)C1C(=O)C(C(N)=O)=C(O)C2(O)C(=O)C3=C(O)c4c(O)cccc4C(C)(O)C3CC12 (stereo not given),28*,6,-5,-9,-12,0
CCCCCSc1cc(OC)c(CCN(C)C)cc1OC,-3,2,-25,49*,2,1
O=C(c1ccc2c(c1)OCO2)C1CCCN(Cc2c(F)cccc2Cl)C1 (stereo not given),-12,-5,-23,92*,9,0
Cc1[nH]c2ccccc2c1CCCNC1CCCCC1,20,-5,-2,-1,-14,0
COC(=O)C1=C(c2ccc(C(C)=O)cc2)C[C@@H]2CC[C@H]1N2C(=O)NCc1ccco1,-7,-6,-9,17,-9,0
CC1CCN(C(=O)C(C)Cl)CC1 (stereo not given),9,-5,0,0,11,16*
COc1cc(C(=O)OC2C[C@H]3CC[C@@H](C2)N3C)ccc1O (stereo not given in full),-10,-10,-4,0,8,1
CN(C)c1ccc(/C=C/[N+](=O)[O-])cc1,12,11,4,41*,-4,14
Cc1cccc(CN2CCCC(C(=O)c3ccc4c(c3)OCO4)C2)n1 (stereo not given),4,-13,-32,33*,-7,0
O=[N+]([O-])c1ccc(N2CCNCC2)cc1N1CCCCC1,-13,-16,4,-9,21,2
O=C1NC(=O)C(=Cc2ccc(Sc3ccccc3)o2)C(=O)N1,0,-5,4,0,1,1
OC(CC#CCN1CCCCCC1)(c1ccccc1)C1CCCC1 (stereo not given),17,-7,-30,100*,-15,17*
CCC1(Oc2ccccc2)C(=O)NC(=O)NC1=O,-8,-2,13,-20,11,0
CCOC(=O)C1(CCOc2ccccc2)CCN(C(C)CSC)CC1 (stereo not given),-15,-9,-10,3,24,4
COc1cc2c(cc1OC)-c1c(OC)c(OC)cc3c1[C@H](C2)[N+](C)(C)CC3,4,-4,5,1,-14,0
COc1ccc(-n2c(O)c(/C(C)=N/Nc3ccccc3)c(=O)[nH]c2=O)cc1,-10,-4,4,-2,19,1
CCOc1cc2c(cc1OCC)-n1cccc1C(c1ccc(F)cc1)NC2 (stereo not given),-9,-7,1,3,6,5
CC(C)CNC(=O)c1c(N)n(Cc2ccc3c(c2)OCO3)c2nc3ccccc3nc12,-9,-3,-16,41*,14,1
CC1=NN(Cc2c[nH]c3ccccc23)C(C)(C)C1,4,-4,3,-2,10,1
COC(=O)c1ccc(NC(=O)CSc2nc3ccc(N4C(=O)C5C6C=CC(C6)C5C4=O)cc3s2)cc1 (stereo not given),14,3,-25,44*,-9,9
CC(=O)Nc1nc(CCl)cs1,-9,-10,10,-10,21,0
OC1(c2ccccc2F)CC2CCC(C1)N2CCN1CCOCC1 (stereo not given),-4,-6,5,-6,9,1
O=C(Nc1ccccc1)NC1CC2CCC(C1)N2 (stereo not given),-1,-5,-17,31*,8,0
CC(=O)c1cccc(NC(=O)N2C[C@H]3C[C@@H](C2)c2cccc(=O)n2C3)c1,29*,-3,5,-12,-18,0
SMILES,CHO-K1 Ca antag,CHRM1 agonist,CHRM1 PAM,M1 antag,M1 PAM parental,M1 ag parental
CN(C)[C@@H]1C(=O)C(C(N)=O)=C(O)[C@@]2(O)C(=O)C3=C(O)c4c(O)cccc4[C@@](C)(O)C3[C@H](O)C12 (stereo not given in full),27*!,0,-27,65,-7,4
CC1(O)CCN2C(=O)CCc3cccc1c32 (stereo not given),-14,-7,-2,6,-5,0
C[C@]12CCC3C(CC[C@@H]4C[C@@H](O)CC[C@]34C)C1CC[C@@H]2O (stereo not given in full),-7,-2,0,-7,4,1
c1ccc(C(OCCN2CCNCC2)c2ccccc2)cc1,-22,-6,-20,70*,32,1
COc1ccc(CNCCc2c(C)[nH]c3ccc(OC(F)(F)F)cc23)c(OC)c1,33*,0,-8,27,-7,37*
CC(C)(C)c1cc(C=C(C#N)C#N)cc(C(C)(C)C)c1O,31*,11,-15,45,6,10
CC(=O)Nc1ccc(S(=O)(=O)N2Cc3ccccc3-n3nncc3C2)cc1,-10,-2,5,-11,18,1
CCCCCCCSc1cc(OC)c(CCNC)cc1OC,-12,-1,1,7,23,5
CC(=O)C1C(N2CC2)CC2C3CC=C4CC(O)CCC4(C)C3CCC21C (stereo not given),-13,-5,0,-8,-4,0
CC(C)(C)C(=O)O[C@H]1CC[C@@]2(C)C(=CC(=O)C3C2CC[C@]2(C)C(=O)[C@H](O)CC32)C1 (stereo not given in full),3,0,5,-9,-7,0
Cc1nn(Cc2c(Cl)cccc2Cl)c(Cl)c1C(=O)O,-11,-4,4,-13,9,-1
C[N+](C)(C)c1ccccc1,-2,39*,-13,-17,18,0
CSc1nc(Cl)c(Br)c(N2CC2)n1,-7,-8,-2,-5,1,0
N#CC(CCN1CCOCC1)(c1ccccc1)c1ccccc1,-11,-6,-20,41*,13,1
O=C(c1ccc2c(c1)OCO2)C1CCCN(CC2CCCCC2)C1 (stereo not given),-9,-15,-37,42*,4,4
CCOC(=O)c1ccc(NC(=O)N2C[C@@H]3C[C@@H](C2)c2cccc(=O)n2C3)cc1,25*,-14,-10,19,-18,0
CC(=O)OC1N=C(c2ccccc2Cl)c2cc(Br)ccc2NC1=O (stereo not given),-9,1,8,-18,3,2
CC(C)N1C(=O)NC(=O)C2(Cc3cc([N+](=O)[O-])ccc3N(C)C2c2ccccc2)C1=O (stereo not given),-4,-3,3,0,20,25*
O=C(c1cccs1)N1CCC(C(=O)O)(c2ccccc2)CC1,-25,-2,9,-15,34,1
